In the supplement of paper PMC10681739:

Key:
[1] = target: T1, ETS1 (UniProt P14921); test: ETS1 binding intensity (PBM fluorescence), ETS1 alone (arbitrary fluorescence units); higher = stronger binding; conditions: ETS1 concentration 1 nM; RUNX1 concentration 0 nM
T1 sequence: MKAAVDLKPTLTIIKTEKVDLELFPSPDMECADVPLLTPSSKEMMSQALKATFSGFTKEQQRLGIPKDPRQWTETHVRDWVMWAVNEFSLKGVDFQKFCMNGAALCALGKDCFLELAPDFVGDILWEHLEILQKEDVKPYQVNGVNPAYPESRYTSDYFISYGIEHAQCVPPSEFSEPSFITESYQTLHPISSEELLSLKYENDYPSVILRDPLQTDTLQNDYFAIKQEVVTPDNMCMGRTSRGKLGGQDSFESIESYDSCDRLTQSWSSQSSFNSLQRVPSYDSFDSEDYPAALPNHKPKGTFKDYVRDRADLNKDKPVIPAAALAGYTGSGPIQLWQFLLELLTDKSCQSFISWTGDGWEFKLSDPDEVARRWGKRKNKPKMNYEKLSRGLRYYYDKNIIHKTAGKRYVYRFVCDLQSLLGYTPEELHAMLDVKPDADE

[2] = target: RUNX1 (UniProt Q01196); test: RUNX1 binding intensity (PBM fluorescence), RUNX1 alone (arbitrary fluorescence units); higher = stronger binding; conditions: RUNX1 concentration 2 nM; ETS1 concentration 0 nM
RUNX1, sequence (Q01196 whole entry): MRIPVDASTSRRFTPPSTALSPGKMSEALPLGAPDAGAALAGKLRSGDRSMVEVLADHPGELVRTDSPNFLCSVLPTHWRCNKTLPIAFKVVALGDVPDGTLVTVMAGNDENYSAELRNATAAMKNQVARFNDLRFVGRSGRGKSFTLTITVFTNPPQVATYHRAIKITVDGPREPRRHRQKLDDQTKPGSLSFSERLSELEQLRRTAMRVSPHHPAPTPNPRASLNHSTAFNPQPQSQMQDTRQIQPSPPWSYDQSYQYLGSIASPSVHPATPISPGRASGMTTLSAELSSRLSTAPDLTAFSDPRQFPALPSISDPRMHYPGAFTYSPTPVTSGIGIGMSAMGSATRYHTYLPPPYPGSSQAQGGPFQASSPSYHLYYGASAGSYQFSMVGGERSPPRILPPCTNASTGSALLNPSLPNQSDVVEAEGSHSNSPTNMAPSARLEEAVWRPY
Procedure: (§1)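 Cooperative gcPBM on 36-bp genomic probes with neighbouring ETS1 and RUNX1 sites. Recombinant human RUNX1 (2 nM) was incubated alone or with ETS1 (25 nM) and detected with anti-RUNX1 antibody plus Alexa488 secondary. Values are medians over 4 replicate spots; the RUNX1+ETS1 data were normalised to the RUNX1-only data. The probes sit in constant array flanks that are not printed.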

[3] = target: T1, ETS1; test: ETS1 binding intensity (PBM fluorescence) in presence of RUNX1, normalised to ETS1-only experiment (arbitrary fluorescence units); higher = stronger binding; conditions: ETS1 concentration 1 nM; RUNX1 concentration 25 nM
[4] = target: RUNX1 (UniProt Q01196); test: RUNX1 binding intensity (PBM fluorescence) in presence of ETS1, normalised to RUNX1-only experiment (arbitrary fluorescence units); higher = stronger binding; conditions: RUNX1 concentration 2 nM; ETS1 concentration 25 nM
Procedure: as §1
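Wherever RUNX1 binding intensity (PBM fluorescence) in presence of ETS1, normalised to RUNX1-only experiment is given: Full-length recombinant human ETS1 or RUNX1 bound to double-stranded 36-bp genomic probes on microarrays, detected by protein-specific primary antibody and Alexa488 secondary, spot fluorescence as median of four replicate spots.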
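Wherever RUNX1 binding intensity (PBM fluorescence), RUNX1 alone is given: Full-length recombinant human RUNX1 bound to double-stranded 36-bp genomic probes on a high-density microarray, scored as Alexa488 fluorescence per spot via anti-RUNX1 antibody, median of four replicate spots.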

Row | Sequence | ETS1 binding intensity [1] | RUNX1 binding intensity [2] | ETS1 binding intensity [3] | RUNX1 binding intensity [4]
1 | GGTTCATTTCCTTTTCCTCCTTGTGGTATAAAAGAG | 697 | 1210 | 985 | 2890
2 | TGGCATTCTCCTTCCTGTCTCCTAACCACAGCCCAC | 741 | 2110 | 2050 | 4690
3 | GGGGCCTCTGCTACTTCCTAGACCGCAAAATGGAGA | 413 | 5260 | 1570 | 6150
4 | GCTGCCGGAAAAGGCGCCGAGGTAACCGCCTCACTT | 479 | 903 | 496 | 1020
5 | CACCGGAAAAGGCAAGCGCGGCCGCGCGGTTGGCGC | 675 | 745 | 1090 | 1160
6 | GGAGGAAGAGGAGGATGTGGTGAGCCGCTCCCCGCC | 923 | 782 | 1870 | 1260
7 | ACATGGTCTCGCTTCCTGTTTACACCACAGAAAGCT | 2820 | 1040 | 4140 | 1850
8 | GTCAGGGGAACAGGATGTGGGTGGGAGCCAGCCCCA | 4250 | 729 | 5560 | 2540
9 | GCTGCAGCAGGCGGGAAGTCTGCGGTTCGCGGGCTC | 622 | 1150 | 6590 | 1830
10 | AACAAACAGTAGGCAGGAAGTGGTTAAACCGAAAGG | 8580 | 897 | 28900 | 3590
11 | AGGGCATTTCCTTTGGGGCTGGTGGTCACGGACAAC | 471 | 723 | 381 | 1430
12 | CTTGCCACACTTCCTCTTGTTTTGAACCACTATATT | 724 | 2620 | 641 | 4740
13 | AACCCCAAAACGGAAACACCGGAGCCACAAGCTGAG | 731 | 900 | 961 | 1300
14 | GGACTTCCTGAACTGGGAGGTCACCGACCACAACCT | 354 | 831 | 671 | 1740
